PubChem BioAssay (NCATS)
Records with an inconclusive call do not appear. Active and inactive are the calls of the source. Calls come from the whole dose curve; as a rule, active = well fitted curve in the direction sought with a large enough effect; inconclusive = small, poorly fitted or top-dose-only effect, or another doubt; inactive = no such curve, though single readings can be large; an effect the other way counts as inactive or inconclusive.

Tests used:
[1] = system: Zika virus NS2B-NS3 protease (unlinked complex); test: Confirmatory screen GU AMC qHTS for Zika virus inhibitors (AID 1347153); details: Recombinant NS2B-NS3 protease, AMC substrate fluorescence;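 note: enzyme at 25 nM with substrate at 10 µM below its Km of 18.3 µM; potency is the fitted concentration of half-maximal effect; nearly all actives have a fitted effect of over 70% in size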
How it was run: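 Unlinked NS2B-NS3 complex (25 nM) in 10 mM Tris-HCl pH 8.0, 0.01% Tween 20 preincubated 15 min with compound, then 10 microM Bz-Nle-KRR-AMC (Km 18.3 µM). Fluorescence change over 15 min, normalized, Hill-fitted.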

[2] = ZIKV-mCherry secondary qHTS for Zika virus inhibitors (AID 1347158); details: Vero cells, ZIKV-mCherry infection imaging, 48-72 h; note: potency is the fitted concentration of half-maximal effect
How it was run: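 After overnight seeding at 37 °C, Vero cells receive compound and then ZIKV-mCherry (MOI 1). Following 48-72 h infection, cells are fixed, counterstained with Hoechst, and imaged; percent infected cells is derived from an mCherry intensity cut-off of 450 RFU.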

[3] = Tertiary RLuc qRT-PCR qHTS assay for Zika virus inhibitors (AID 1347169); details: infected Vero cells, reporter luminescence, 48-72 h; series mostly up to 45.9 µM; note: nearly all actives have a fitted effect of over 55% in size; note: potency is the fitted concentration of half-maximal effect; for activity change, negative = inhibition: top concentration of the series differs between compounds; % is set by controls: 0 for no effect and ±100 for the full control effect
How it was run: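 Orthogonal cell-based readout: luminescence measured 1-1.5 hrs after adding live-cell Renilla substrate to Vero cells that had been infected with ZIKV-RLuc (MOI 1-2) post-compound, incubated 48-72 hrs at 37 degrees C.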

[4] = Confirmatory screen GU Rhodamine qHTS for Zika virus inhibitors qHTS (AID 1347157); details: purified enzyme assay, Rhodamine110 substrate fluorescence, 15 min; note: potency is the fitted concentration of half-maximal effect; nearly all actives have a fitted effect of over 70% in size
How it was run: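 Percent inhibition derives from the 15-min fluorescence change (ex 480, em 540 nm), normalized to no-enzyme and no-inhibitor wells. Reactions contained 25 nM NS2B-NS3 complex and 1.5 microM substrate in 10 mM Tris-HCl pH 8.0.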

[5] = system: Zika virus NS2B-NS3 protease (unlinked complex); test: Primary screen GU Rhodamine qHTS for Zika virus inhibitors: Unlinked NS2B-NS3 protease assay (AID 1347159); details: Recombinant ZIKV NS2B-NS3 protease, Rhodamine110 substrate fluorescence; series mostly up to 107 µM; note: % is set by controls: 0 for no effect and ±100 for the full control effect; nearly all actives have a fitted effect of over 60% in size
How it was run: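 Noncovalent NS2B hydrophilic domain/NS3 protease complex (25 nM final) in 10 mM Tris-HCl pH 8.0, 0.01% Tween 20, preincubated 15 min with compounds (up to 114 microM), then 1.5 microM Rhodamine110 substrate. Fluorescence change over 15 min fitted to 4-parameter Hill.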

[6] = OV-KATE Cancer Cell Toxicity qHTS against the NCATS CANVASS Library (AID 1347345); details: OV-KATE cells viability, CellTiter-Glo luminescence, 72 h; series mostly up to 76 µM; note: % is set by controls: 0 for no effect and ±100 for the full control effect
Description: Natural products and their derivatives continue to be wellsprings of nascent therapeutic potential. However, many laboratories have limited resources for biological evaluation, leaving their previously isolated or synthesized compounds largely or completely untested. To address this issue, the Canvass library of natural products was assembled (https://tripod.nih.gov/canvass), in collaboration with academic and industry researchers, for quantitative high-throughput screening (qHTS) across a diverse set of cell-based and biochemical assays. The pure (>85% purity by liquid chromatography/mass spectrometry [LC/MS]) Canvass library of 346 natural products were submitted by 45 academic laboratories and companies around the world. […] The library was formatted into 1536-well plates and evaluated in 50 qHTS (in an 11-pnt concentration series) bioassays with broad scope of disease-relevant mechanisms. The resulting data set from 50 different assays was then systematically analyzed to identify overall trends and specific natural products with interesting biological activities. […]
Cancer Cell Toxicity protocol for cell lines COV-362, OV-KATE, OV-SAHO, UWB1.289, UWB1.289-WTBRCA1, HEK-293, HPAF-II, Panc-1005, SW1088, or U-118MG. […] Luminescence signal was acquired via the ViewLux plate reader (PerkinElmer) using a clear filter, 2 second exposure and 2x binning settings.

[7] = HPAF-II Cancer Cell Toxicity qHTS against the NCATS CANVASS Library (AID 1347346); details: HPAF-II viability, CellTiter-Glo ATP luminescence, 72 h; series mostly up to 76 µM; note: % is set by controls: 0 for no effect and ±100 for the full control effect; nearly all actives have a fitted effect of over 55% in size
How it was run: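 Cytotoxicity in HPAF-II pancreatic cancer cells: 72 h treatment across 11 concentrations, ATP-based CellTiter-Glo luminescence endpoint.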

[8] = Confirmatory screen NINDS Rhodamine qHTS for Zika virus inhibitors (AID 1347161); details: purified enzyme assay, Rhodamine110 substrate fluorescence, 15 min; note: potency is the fitted concentration of half-maximal effect; nearly all actives have a fitted effect of over 60% in size
How it was run: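 Percent inhibition, normalized to uninhibited and enzyme-free controls, is fitted to a 4-parameter Hill equation. Fluorescence change comes from a 15-min cleavage of 1.5 microM bis-peptide Rhodamine110 substrate by 25 nM linked NS2B-NS3 at room temperature.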

[9] = system: Zika virus NS2B-NS3 protease (linked construct); test: Primary screen NINDS Rhodamine qHTS for Zika virus inhibitors (AID 1347160); details: purified NS2B-NS3 protease, Rhodamine110 substrate fluorescence; series mostly up to 57.1 µM; note: % is set by controls: 0 for no effect and ±100 for the full control effect; nearly all actives have a fitted effect of over 55% in size
How it was run: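 Purified NS2B-NS3 protease with the NS2B hydrophilic domain joined by a flexible linker (25 nM) in 10 mM Tris-HCl pH 8.0, 0.01% Tween 20, preincubated 15 min at RT with compound; Rhodamine110 peptide substrate 1.5 µM; fluorescence change over 15 min; 4-parameter Hill fit.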

With `O=C(Nc1ccc(Br)cc1)c1cc(Br)cc(Br)c1O` the Potency [1] was 21.5 µM (active), the Potency [2] was 8.91 µM (active) and the Potency [3] was 8.29 µM (active).

In the case of `O=c1c(C2CC(c3ccc(-c4ccc(Br)cc4)cc3)Cc3ccccc32)c(O)sc2ccccc12` (stereo unspecified), the Potency [1] is reported as 12.1 µM (active).

In the case of `O=C1OC(c2ccc(O)c(S(=O)(=O)O)c2)(c2ccc(O)c(S(=O)(=O)O)c2)c2c(Br)c(Br)c(Br)c(Br)c21`, the Potency [4] is reported as 3.16 µM (active).

For `CC(NC(C)(C)C)C(=O)c1cccc(Cl)c1` (stereo unspecified), the outcome [5] was “inactive”.

For `CC(C)N(CCC(C(N)=O)(c1ccccc1)c1ccccn1)C(C)C` (stereo unspecified), the outcome [5] was “inactive”.

With `NCCc1ccc(O)cc1` the outcome [6] was “inactive” and the outcome [7] was “inactive”.

With `CC(=O)OCC1=C(C(=O)O)N2C(=O)[C@@H](N)[C@H]2SC1` the Potency [4] was 22.1 µM (active), the outcome [5] was “inactive” and the Potency [8] was 24.8 µM (active). For the same compound, the Potency [3] was “inactive”.

In the case of `C=CCN1C[C@H](C)N([C@H](c2ccc(C(=O)N(CC)CC)cc2)c2cccc(OC)c2)C[C@H]1C`, the activity change, negative = inhibition [5] is reported as -8.84% [at 19.1 µM] (inactive) and the activity change, negative = inhibition [9] is reported as 6.42% [at 10.7 µM] (inactive).

For `C[C@]12CC[C@@H]3c4ccc(OC(=O)N(CCCl)CCCl)cc4CC[C@H]3[C@@H]1CC[C@@H]2OP(=O)(O)O`, the outcome [9] was “inactive”.
